Values joined by “and” are separate entries in the source; they are usually repeats but may differ in a detail not shown here. Identical values can stand only once. Inconclusive results are not listed. Active and inactive are the calls of the source. The call rests on the fitted dose curve; in most records, active means well fitted activation curve with a large enough effect in the repeat runs; inconclusive means weak or mixed curves; inactive means no such curve, though single readings can be large or run the other way.
Each compound was assayed against Nuclear receptor subfamily 1 group I member 2 (Rattus norvegicus) (UniProt Q9R1A7) (assay: Rat pregnane X receptor (rPXR) activation by small molecules, qHTS assay (AID 1346983; further: nearly all actives have a fitted effect of over 20% in size)). Conditions: rPXR luciferase reporter cells, One-Glo luminescence, 24 h; max activation: active compounds read high.
Sequence of Nuclear receptor subfamily 1 group I member 2 (Rattus norvegicus) (Q9R1A7 whole entry, looked up): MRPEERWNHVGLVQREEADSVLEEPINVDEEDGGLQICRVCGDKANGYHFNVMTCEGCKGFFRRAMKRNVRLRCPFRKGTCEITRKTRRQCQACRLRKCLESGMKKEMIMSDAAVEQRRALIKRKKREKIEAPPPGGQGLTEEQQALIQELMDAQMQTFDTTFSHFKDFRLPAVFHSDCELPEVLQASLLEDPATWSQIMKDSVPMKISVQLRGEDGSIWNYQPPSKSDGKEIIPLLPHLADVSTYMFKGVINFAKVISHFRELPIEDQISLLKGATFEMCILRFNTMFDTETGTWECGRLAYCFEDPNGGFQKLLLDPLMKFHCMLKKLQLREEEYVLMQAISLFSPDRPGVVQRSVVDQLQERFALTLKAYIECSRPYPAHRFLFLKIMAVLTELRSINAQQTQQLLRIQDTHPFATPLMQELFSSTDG
Text: National Center for Advancing Translational Sciences [NCATS] NIH Chemical Genomics Center [NCGC] U.S. Environmental Protection Agency [EPA] National Institutes of Environmental Health Sciences [NIEHS] National Toxicology Program [NTP] Assay overview: The Pregnane X receptor (PXR), a ligand activated nuclear receptor plays a critical role in the regulation of genes involved in drug metabolism and transporters. PXR binds xenobiotics and when compounds interact with PXR produces enhanced expression of CYP3A genes. In humans PXR activation and CYP3A4 induction can be problematic due to their interactions with co-medicated drugs and decrease their efficacy or increase their own metabolism. However, there are known species-specific differences with regard to PXR activation that should be taken into account when animal PXR data are extrapolated to humans. A cell based rat PXR (rPXR) assay (developed by Puracyp, Inc., CA) was used to assess the activation of rPXR.
Assay Protocol Summary: rPXR cells were dispensed at 2,000 per well in 5uL of assay medium into white, solid-bottom 1536-well plates using a Multidrop Combi dispenser (Thermo Scientific). The assay plates were incubated at 37 C for 5hr before transferring 23 nL of test compounds dissolved in DMSO and positive control via Pintool station (Wako). The assay plates were incubated at 37 C for 24 hr. Then 5ul One-Glo assay reagent (Promega) was added to each plate by a Flying Reagent Dispenser (FRD, Aurora Discovery) and following 30 min incubation at room temperature, luciferase activity was quantified on a ViewLux plate reader (Perkin Elmer).
On the % scale 0 is the no-effect control and ±100 the full control effect; potency means the concentration at half of the fitted maximal effect.

Question: How did the max activation turn out when `CC1CCC(C(C)C)C(OC(=O)c2ccccc2N)C1` (stereo unspecified) was run?
Answer: 13.1% (inactive)

Question: How did the max activation turn out when `O=c1oc2ccccc2c(O)c1Cc1c(O)c2ccccc2oc1=O` was run?
Answer: -3.67% (inactive)

Question: `Clc1ccc(CO/N=C(\Cn2ccnc2)c2ccc(Cl)cc2Cl)c(Cl)c1` was tested. Which Potency did it give?
Answer: 25.1 µM (active)

Question: Which max activation does the source give for `O=c1[nH]c2ccccc2n1CCCN1CCC(n2c(=O)[nH]c3cc(Cl)ccc32)CC1` here?
Answer: -1.24% (inactive)

Question: Which max activation does the source give for `C[C@H]1CC[C@@H]2[C@@H](C)[C@H]3[C@H](C[C@H]4[C@@H]5CC=C6CC(O[C@@H]7O[C@H](CO)[C@H](O)[C@H](O[C@@H]8O[C@H](CO)[C@@H](O)[C@H](O)[C@H]8O)[C@H]7O[C@H]7O[C@@H](C)[C@H](O)[C@@H](O)[C@H]7O)CC[C@]6(C)[C@H]5CC[C@]34C)N2C1` (stereo partly specified) here?
Answer: -11.8% (inactive)

Question: For `CCCCCCCCCCCCCCCC[N+](C)(C)C`, which max activation is on record?
Answer: -8.83% (inactive)

Question: `Cc1c(Cl)c(=O)oc2cc(OP(=O)(OCCCl)OCCCl)ccc12` was tested. Which max activation did it give?
Answer: 8.02% (inactive)

Question: For `CC[C@H](C)[C@H]1O[C@]2(C=C[C@@H]1C)C[C@@H]1C[C@@H](C/C=C(\C)[C@@H](O[C@H]3C[C@H](OC)[C@@H](O[C@H]4C[C@H](OC)[C@@H](O)[C@H](C)O4)[C@H](C)O3)[C@@H](C)/C=C/C=C3\CO[C@@H]4[C@H](O)C(C)=C[C@@H](C(=O)O1)[C@]34O)O2`, which max activation is on record?
Answer: -15.3% (inactive)

Question: `COc1cc(N)c(Cl)cc1C(=O)NC1CN2CCC1CC2` (stereo unspecified) was tested. Which max activation did it give?
Answer: -2.4% (inactive)

Question: With `CC(=O)O[C@H]1CC[C@@]2(C)C(=CC[C@@H]3[C@@H]2CC[C@]2(C)C(=O)CC[C@@H]32)C1` as the compound, how does the max activation read?
Answer: -1.42% (inactive)

Question: How did the max activation turn out when `C[C@@H]1O[C@@H](O[C@@H]2C=C3CC[C@@H]4[C@H](CC[C@]5(C)[C@@H](c6ccc(=O)oc6)CC[C@]45O)[C@@]3(C)CC2)[C@H](O)[C@H](O)[C@H]1O` was run?
Answer: -3.43% (inactive)

Question: How did the max activation turn out when `C[C@@H]1O[C@@H](O[C@H]2C[C@@H](O)[C@]3(CO)[C@H]4[C@H](O)C[C@]5(C)[C@@H](C6=CC(=O)OC6)CC[C@]5(O)[C@@H]4CC[C@]3(O)C2)[C@H](O)[C@H](O)[C@H]1O` was run?
Answer: 0.399% (inactive) and -3.08% (inactive)

Question: Which max activation does the source give for `CCCCCCCCCC[N+](C)(C)CCCCCCCCCC` here?
Answer: -13.5% (inactive)

Question: With `Clc1ccc(C(c2ccc(Cl)cc2)C(Cl)(Cl)Cl)cc1` as the compound, how does the max activation read?
Answer: 8.77% (inactive)

Question: Which max activation does the source give for `Clc1ccc(CSC(Cn2ccnc2)c2ccc(Cl)cc2Cl)cc1` (stereo unspecified) here?
Answer: 11.4% (inactive)

Question: With `FC(F)(F)c1cccc(C2=CCN(CCc3ccc4ccccc4c3)CC2)c1` as the compound, how does the max activation read?
Answer: -2.77% (inactive)
